Source: PubChem BioAssay (EPA / NIEHS)
Where “and” joins values, the source holds several entries; their conditions need not be identical. Identical values can stand only once. Calls of active or inactive are those of the source. How the source made its calls: active means hit-call score of the fitted dose curve at least 0.9, where 1 is the maximum; inactive means score below 0.9.

Experiment: CEETOX_H295R_OHPROG: CeeTox H295R High-throughput Steroidogenesis Assay for OH-Progesterone (OHPROG) (AID 2283435)
Details: actives raise or lower the signal
Procedure: CEETOX_H295R is a cell-based, multiplexed-readout assay that uses H295R, a human adrenal gland cell line, with measurements taken at 48 hours after chemical dosing in a 96-well plate.CEETOX_H295R_OHPROG is one of 23 assay component(s) measured or calculated from the CEETOX_H295R assay. It is designed to make measurements of hormone induction, a form of inducible reporter, as detected with absorbance signals by HPLC-MS-MS technology.Data from the assay component CEETOX_H295R_OHPROG was analyzed into 1 assay endpoint. This assay endpoint, CEETOX_H295R_OHPROG, was analyzed with bidirectional fitting relative to DMSO as the negative control and baseline of activity. Using a type of inducible reporter, gain or loss-of-signal activity using HPLC-MS-MS was used to understand synthesis of 17alpha-hydroxyprogesterone in H295R cell line at 48hr of chemical exposure. To generalize the intended target to other relatable targets, this assay endpoint is annotated to the steroid hormone intended target family, where the subfamily is progestagens.
Cell culture and media preparation procedures were conducted in accordance with OECD Test No. 456 guidelines, with minor modifications. H295R cells (ATCC CRL-2128) were expanded for 5 passages and frozen in batches in liquid nitrogen. Prior to the steroidogenesis assay, H295R cells were thawed and passed at least 4 times. The maximum passage was 10. Cells were maintained in a 1:1 mixture of DMEM/F12 supplemented with 5ml/L ITS+ Premix (BD Bioscience) and 12.5 ml/L Nu-Serum (BD Bioscience). After seeding cells into 96-well plates at 50-60% confluency, cells were allowed to adhere overnight. Prior to chemical testing, culture medium was replaced with 175 uL medium containing 10 uM forskolin to stimulate steroidogenesis for 48 hours. Following prestimulation, forskolin medium was replaced with medium containing test chemical solubilized in DMSO (ensuring a final concentration of 0.1% DMSO). Test chemicals were incubated for 48 hours, then the medium was removed and split into 2 vials containing approximately 75uL each, and stored at -80 C prior to hormone analysis. For steroid quantification, media samples were shipped to OpAns, LLC (Durham, NC) on dry ice, and samples were thawed to room temperature prior to liquid-liquid extraction. Steroid hormones were extracted from media samples using methyl tertbutyl ether (MTBE). An extra derivatization with dansyl chloride was included for estrogen (estrone and estradiol) detection only. Steroid hormones were separated by HPLC, eluted using a reverse phase C18 gradient with electrospray positive ionization, followed by quantification by tandem mass spectrometry (MS/MS). Data were acquired on a MassHunter Workstation Acquisition version B03.01 (Agilent Technologies, Inc.) and processed using MassHunter Quantitative Analysis for QQQ. Accuracy was determined for each hormone analyte from 3 standards to determine upper and lower limits of quantification (ULOQ and LLOQ, respectively) using a 7-point standard curve. Precision and accuracy of the extraction and quantification methods were calculated as the percent relative standard deviation (%RSD) of the spiked standards and percent spiked standard recovered, respectively. […] Test medium was removed following chemical exposure, and cell viability was evaluated in the same wells by MTT. MTT procedures were as follows: after removal of test medium, 500 uL of 0.5 mg/ml of 3-[4,5-dimethylthiazol-2-y]2,5-diphenyltetrazoliumbromide solution was added to the cells. Following a 4-hour incubation at 37 C and 5% CO2 to allow formazan-crystal formation, the MTT solution was removed and blue formazan salt crystals were solubilized using 500uL anhydrous isopropanol with shaking for 20 minutes. Absorbance was read at 570 and 650nm using a Packard Fusion microplate reader. Background correction of absorbance units was used to determine percent change relative to controls. […]

| SMILES | outcome | AC50 |
| --- | --- | --- |
| CC(C)Nc1ccc(Nc2ccccc2)cc1 | inactive | – |
| Cc1cccc(N)c1 | inactive | – |
| CCNc1nc(Cl)nc(NC(C)(C)C)n1 | inactive | – |
| O=S1(=O)OCC2C(CO1)C1(Cl)C(Cl)=C(Cl)C2(Cl)C1(Cl)Cl (stereo unspecified) | – | 10 µM (active) |
| c1ccc(OP(Oc2ccccc2)Oc2ccccc2)cc1 | inactive | – |
| CC(C)(C)c1ccc(O)cc1 | – | 24.2 µM (active) |
| Nc1ccc(Cl)cc1 | – | 25.5 µM (active) |
| CCCCc1ccc(O)cc1 | inactive | – |
| CCC(C)(C)c1ccc(O)cc1 | – | 15.5 µM (active) |
| CCCCOCCOP(=O)(OCCOCCCC)OCCOCCCC | inactive | – |
| c1ccc2c(c1)Nc1ccccc1S2 | – | 20.4 µM (active) and 25 µM (active) and 18.1 µM (active) |
| CO/N=C(/C(=O)OC)c1ccccc1COc1ccccc1C | – | 4.07 µM (active) |
| Cc1ccc(O)cc1C | inactive | – |
| O=S(=O)(c1ccc(O)cc1)c1ccc(O)cc1 | – | 0.82 µM (active) |
| Nc1ccc([N+](=O)[O-])cc1Cl | inactive | – |
| N#Cc1c(-c2ccc(Cl)cc2)[nH]c(C(F)(F)F)c1Br | – | 0.282 µM (active) |
| O=P(Oc1ccccc1)(Oc1ccccc1)Oc1ccccc1 | – | 1.85 µM (active) |
| Oc1ccc(I)cc1 | – | 18.6 µM (active) |
| Nc1ccc2ccccc2c1 | – | 13.9 µM (active) |
| CC(=O)c1ccc(-c2ccccc2)cc1 | – | 25.8 µM (active) |
| CCOP(=S)(OCC)SCn1nnc2ccccc2c1=O | – | 10 µM (active) |
| COP(N)(=S)OC | inactive | – |
| Nc1cc2c3c(c1)C(c1ccccc1)=N[C@@H](NC(=O)c1cccnc1)C(=O)N3CC2 | – | 4.41 µM (active) |
| CCOP(=S)(NC(C)C)Oc1ccccc1C(=O)OC(C)C (stereo unspecified) | – | 4.65 µM (active) |
| ClC(Cl)=C(c1ccc(Cl)cc1)c1ccccc1Cl | inactive | – |
| CCOP(=S)(Oc1ccc([N+](=O)[O-])cc1)c1ccccc1 (stereo unspecified) | – | 0.404 µM (active) |
